From PubChem BioAssay come the findings set out here.

The source made the active and inactive calls. Unless noted, how the calls were made is not given here.

The nature of assay [1]: compounds binding Alexa647 anti-His antibody – biochemical, small-molecule microarray, 635 nm fluorescence, artefact control for SMM control protein annotation, primary screen (AID 1128).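 Further: score merges feature fluorescence with signal-to-noise for each printed compound spot.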 The following applies: higher = more signal.
Assay [2] relates to Human papillomavirus type 1a E7 protein (residues 1-88). Put plainly: HPV1a E7 small-molecule binders, primary screen, biochemical, small-molecule microarray, residues 1-88, 635 nm (AID 1129). The settings on record: small-molecule microarray binding, fluorescence 635 nm; higher = more signal.
Assay [3] concerns the target Focal adhesion kinase 1 (Homo sapiens) (UniProt Q05397). Briefly: PTK2 protein binding on printed compound slides – biochemical, small-molecule microarray, 635/667 nm fluorescence, BSA, DTT, primary screen (AID 1130).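 Further: composite of spot emission at 667 nm and signal to noise over triplicate slides.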 The settings on record: 635 nm fluorescence, higher = more signal.
Assay [4] relates to Fibrinogen (Alexa647-labelled). Briefly: Alexa647-fibrinogen binding to printed small molecules – biochemical, small-molecule microarray, 635/667 nm fluorescence, artefact control for SMM control-protein annotation, profiling panel (AID 1131).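 Further: z-score merges 667 nm fluorescence with per-spot signal-to-noise over triplicate slides.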 The following applies: fibrinogen-A647 binding fluorescence, higher = more signal.
The target of assay [5] is Follistatin (Homo sapiens) (UniProt P19883). Briefly: FST protein binding to printed compounds – biochemical, small-molecule microarray, 635/667 nm fluorescence, primary screen (AID 1132). The following applies: 635 nm fluorescence, higher = more signal.
Follistatin (Homo sapiens), sequence (P19883 whole entry, looked up): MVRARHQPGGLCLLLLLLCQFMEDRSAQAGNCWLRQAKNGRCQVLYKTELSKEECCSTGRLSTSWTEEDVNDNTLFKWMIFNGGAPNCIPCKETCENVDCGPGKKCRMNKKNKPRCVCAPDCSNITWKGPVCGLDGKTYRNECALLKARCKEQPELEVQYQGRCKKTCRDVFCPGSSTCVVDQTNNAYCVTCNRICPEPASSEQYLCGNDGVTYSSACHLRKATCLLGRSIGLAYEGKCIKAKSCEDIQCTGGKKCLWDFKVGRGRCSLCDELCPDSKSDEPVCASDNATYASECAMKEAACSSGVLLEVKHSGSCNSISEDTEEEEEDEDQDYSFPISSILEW
Assay [6] deals with Fibroblast growth factor 2 (Homo sapiens) (UniProt P09038). Briefly: basic fibroblast growth factor binding to printed compounds – biochemical, small-molecule microarray, 635/667 nm fluorescence, primary screen (AID 1133). The settings on record: FGF2, fluorescence 635/667, higher = more signal.
Fibroblast growth factor 2 (Homo sapiens), sequence (P09038 whole entry, looked up): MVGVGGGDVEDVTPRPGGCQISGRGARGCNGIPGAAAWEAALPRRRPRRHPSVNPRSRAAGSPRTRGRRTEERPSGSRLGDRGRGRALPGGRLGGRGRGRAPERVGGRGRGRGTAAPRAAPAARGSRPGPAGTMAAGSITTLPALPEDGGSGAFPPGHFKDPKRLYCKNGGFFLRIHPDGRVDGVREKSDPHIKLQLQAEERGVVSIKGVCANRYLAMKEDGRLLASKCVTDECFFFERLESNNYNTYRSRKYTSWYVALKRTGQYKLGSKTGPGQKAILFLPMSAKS
Assay [7] in a line: JC-1 mitochondrial potential readout, lung cancer cells – cell-based, A549, JC-1 fluorescence, basal, 24 h, 100 nL, profiling panel (AID 1138).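 Further: A549 lung adenocarcinoma cells under basal conditions with no added stimulus; test concentration not given here.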 The settings on record: higher = more signal.
Assay [8] deals with Lefty1. Briefly: Lefty1 protein binding to printed compounds – biochemical, small-molecule microarray, 635/667 nm fluorescence, primary screen (AID 1139). The settings on record: fluorescence 635/667, higher = more signal.
The subject of assay [9] is wheat germ agglutinin (Triticum aestivum), Alexa647-labelled. Briefly: Alexa647-WGA lectin binding to printed small molecules – biochemical, small-molecule microarray, 635/667 nm fluorescence, artefact control for SMM control-protein annotation, profiling panel (AID 1140).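 Further: score merges 667 nm feature emission with signal to noise over triplicate slides.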 The following applies: WGA-A647 binding, 635 nm fluorescence, higher = more signal.
The target of assay [10] is Luciferin 4-monooxygenase (Photinus pyralis) (UniProt P08659). Put plainly: inhibition of purified Photinus pyralis luciferase – biochemical, luminescence, purified enzyme, 2006 set, primary screen (AID 1141).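 Further: cell-free assay with purified firefly luciferase at 100 ng per well in PBS; test concentration not given here.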 The settings on record: purified firefly luciferase, SteadyGlo luminescence, 30 min; higher = more signal, called active from +8 up or from −8 down.
Luciferin 4-monooxygenase (Photinus pyralis), sequence (P08659 whole entry, looked up): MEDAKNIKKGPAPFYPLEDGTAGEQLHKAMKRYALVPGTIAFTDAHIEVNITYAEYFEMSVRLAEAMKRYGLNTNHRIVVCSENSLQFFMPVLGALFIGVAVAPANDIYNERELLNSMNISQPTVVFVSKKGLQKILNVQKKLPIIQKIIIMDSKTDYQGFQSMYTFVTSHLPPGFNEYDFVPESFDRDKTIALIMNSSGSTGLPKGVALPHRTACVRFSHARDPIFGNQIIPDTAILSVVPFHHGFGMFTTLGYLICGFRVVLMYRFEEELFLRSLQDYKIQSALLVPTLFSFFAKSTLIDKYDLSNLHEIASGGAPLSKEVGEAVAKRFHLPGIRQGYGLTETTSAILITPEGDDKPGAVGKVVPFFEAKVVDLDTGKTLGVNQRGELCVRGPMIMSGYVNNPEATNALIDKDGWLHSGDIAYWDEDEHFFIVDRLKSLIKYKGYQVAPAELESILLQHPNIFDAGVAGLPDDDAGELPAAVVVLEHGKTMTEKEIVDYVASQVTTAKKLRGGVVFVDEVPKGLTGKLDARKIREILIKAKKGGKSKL
Assay [11] deals with Wnt5a (protein binding on small-molecule microarray). Put plainly: small molecules binding Wnt5a protein – biophysical, small-molecule microarray, 635/667 nm fluorescence, primary screen (AID 1142).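 Further: fluorescence read at 667 nm with signal to noise per printed feature.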 The following applies: 635 nm fluorescence, higher = more signal.
A short description of assay [12]: ATP-based viability of Huh7 replicon cells – cell-based, CellTiter-Glo luminescence, basal, 48 h, cytotoxicity control for HCV replication inhibitor project, primary screen (AID 1143).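 Further: Huh7 hepatoma cells carrying a hepatitis C replication reporter with no stimulus; test concentration not given here.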 The settings on record: higher = more signal, called active from +8 up or from −8 down.
Assay [13] is described as follows: Pseudomonas biofilm growth suppression – PAO1 strain, BacTiter-Glo luminescence, LB-PBS, primary screen (AID 1144). The settings on record: P. aeruginosa PAO1 biofilm, 12 h, higher = more signal.
Assay [14] in a line: basal CRE-LacZ reporter activity in PC12 – cell-based, unstimulated, primary screen (AID 1145). The settings on record: no forskolin, luminescence, 4.5 h, higher = more signal, called active from +8 up or from −8 down.
The nature of assay [15]: forskolin-driven CRE-LacZ activity in PC12 – cell-based, CRE-LacZ reporter, forskolin-stimulated, primary screen (AID 1146).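 Further: PC12 cells with 6xCRE LacZ reporter stimulated by forskolin 10 µM; beta-galactosidase reporter signal reflecting CREB driven transcription.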 The settings on record: luminescence, 4.5 h, higher = more signal, called active from +8 up or from −8 down.
Assay [16] has as its target Streptavidin (Streptomyces avidinii) (UniProt P22629). Put plainly: compounds binding control protein streptavidin – biophysical, small-molecule microarray, 635/667 nm fluorescence, artefact control for SMM compound annotation, primary screen (AID 1147).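 Further: signal reflects streptavidin binding to arrayed compounds as a control protein.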 The settings on record: higher = more signal.
Assay [17] is described as follows: probe aInhba binding on compound microarray – biochemical, small-molecule microarray, 635/667 nm fluorescence, primary screen (AID 1148).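 Further: score merges 667nm spot fluorescence with signal-to-noise for antibody binding to printed compounds.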 The settings on record: higher = more signal.
Assay [18] addresses Torsin-1A (Homo sapiens) (UniProt O14656). Put plainly: TOR1A wild-type binding on microarray – cell lysate, small-molecule microarray, lysate, 635/667 nm, primary screen (AID 1149). The following applies: COS7 hTOR1A-WT lysate, 635 nm fluorescence, higher = more signal.
Assay [19] has the same target. Put plainly: torsin A mutant lysate binding on microarrays – cell lysate, small-molecule microarray, COS7 lysate, 635/667 nm fluorescence, primary screen (AID 1150).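 Further: score pools 667 nm emission and signal to noise measuring lysate protein binding.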 The following applies: COS7 hTOR1A mutant lysate, 635 nm fluorescence, higher = more signal.
Assay [20] has as its system Sonic hedgehog protein (Shh). Put plainly: Sonic hedgehog microarray binding compounds – biochemical, small-molecule microarray, 635/667 nm fluorescence, primary screen (AID 1151).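 Further: Shh protein binding to compounds spotted on small-molecule microarray slides; score combines spot fluorescence intensity with signal-to-noise across triplicate slides.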 The following applies: 635 nm fluorescence, higher = more signal.

Torsin-1A (Homo sapiens), sequence (O14656 whole entry, looked up): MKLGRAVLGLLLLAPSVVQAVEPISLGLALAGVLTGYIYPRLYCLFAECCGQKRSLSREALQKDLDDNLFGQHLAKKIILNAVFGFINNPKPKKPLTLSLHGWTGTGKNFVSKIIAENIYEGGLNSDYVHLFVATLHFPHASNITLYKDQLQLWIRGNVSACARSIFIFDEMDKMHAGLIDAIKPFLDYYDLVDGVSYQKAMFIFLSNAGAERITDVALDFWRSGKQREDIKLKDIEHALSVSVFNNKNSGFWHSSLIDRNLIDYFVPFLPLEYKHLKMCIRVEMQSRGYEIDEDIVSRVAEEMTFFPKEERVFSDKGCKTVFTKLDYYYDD
Streptavidin (Streptomyces avidinii), sequence (P22629 whole entry, looked up): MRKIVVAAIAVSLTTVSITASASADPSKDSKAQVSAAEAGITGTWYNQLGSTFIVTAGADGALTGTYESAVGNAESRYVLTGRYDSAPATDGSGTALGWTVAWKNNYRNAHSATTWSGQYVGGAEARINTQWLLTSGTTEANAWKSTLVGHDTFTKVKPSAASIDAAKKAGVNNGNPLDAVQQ
Focal adhesion kinase 1 (Homo sapiens), sequence (Q05397 whole entry, looked up): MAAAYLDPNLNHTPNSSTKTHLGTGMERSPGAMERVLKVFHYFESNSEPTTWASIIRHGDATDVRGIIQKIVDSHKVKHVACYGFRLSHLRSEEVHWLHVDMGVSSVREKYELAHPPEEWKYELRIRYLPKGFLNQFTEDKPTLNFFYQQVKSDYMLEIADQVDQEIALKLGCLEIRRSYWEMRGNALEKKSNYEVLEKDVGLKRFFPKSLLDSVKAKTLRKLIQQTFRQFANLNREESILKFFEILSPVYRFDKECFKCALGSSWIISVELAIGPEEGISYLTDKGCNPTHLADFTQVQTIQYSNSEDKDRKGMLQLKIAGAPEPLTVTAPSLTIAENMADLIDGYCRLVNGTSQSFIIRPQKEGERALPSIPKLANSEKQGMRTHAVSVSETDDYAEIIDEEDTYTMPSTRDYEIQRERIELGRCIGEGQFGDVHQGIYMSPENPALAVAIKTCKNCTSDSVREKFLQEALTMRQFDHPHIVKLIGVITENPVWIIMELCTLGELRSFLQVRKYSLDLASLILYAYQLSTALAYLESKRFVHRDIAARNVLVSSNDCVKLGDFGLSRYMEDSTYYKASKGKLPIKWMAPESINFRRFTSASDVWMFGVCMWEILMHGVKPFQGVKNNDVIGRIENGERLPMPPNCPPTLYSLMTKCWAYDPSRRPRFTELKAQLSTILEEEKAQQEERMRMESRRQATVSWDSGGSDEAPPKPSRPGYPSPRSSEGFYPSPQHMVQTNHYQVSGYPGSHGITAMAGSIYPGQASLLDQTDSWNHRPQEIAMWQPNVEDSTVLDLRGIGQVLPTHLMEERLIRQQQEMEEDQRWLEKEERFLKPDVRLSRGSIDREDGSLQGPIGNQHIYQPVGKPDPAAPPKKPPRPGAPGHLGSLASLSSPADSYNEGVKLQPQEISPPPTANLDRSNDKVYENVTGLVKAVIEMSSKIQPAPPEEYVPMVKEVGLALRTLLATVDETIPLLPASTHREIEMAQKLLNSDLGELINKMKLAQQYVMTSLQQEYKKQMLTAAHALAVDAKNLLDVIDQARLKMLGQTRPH

For `NC(=O)[C@H]1[C@@H]2C(=O)O[C@@H](c3ccccc3)[C@@H](c3ccccc3)N2[C@@H](c2ccc(O)cc2)[C@]12C(=O)Nc1ccccc12`, the composite z-score is 0.53 in [1]; -0.189 in assay [2]; -0.91 in assay [3]; -1.61 in assay [4]; -0.441 in assay [5]; -0.943 in assay [6]. Also, the composite z-score is -0.502 in assay [8]; -1.03 in assay [9]; -0.355 in [11]; -1.08 in assay [16]; -0.128 in [17]; -1.54 in assay [18]. Further, the composite z-score in assay [19] was -1.73; in assay [20], -0.96. Besides, the z-score in assay [7] is -0.186; in assay [10], -0.794 (inactive); in assay [12], -0.0816 (inactive); in [13], 0.191 (inactive); in assay [14] it was -0.141 (inactive); in [15], 0.272 (inactive).
Consider `CCOC(=O)C1=CCN(S(=O)(=O)c2ccc(C)cc2)C1c1ccccc1` (stereo not given), for which the composite z-score in assay [1] amounted to 0.843; in assay [2], 1.2; in assay [3], 0.656; in assay [4], 0.609; in assay [5], 0.467; in [6], 0.835. The composite z-score in [8] is 0.0842; in assay [9], 0.652; in assay [11], 0.0881; in assay [16] it was 0.388; in [17], 0.141; in assay [18] it was 0.355. Further, the composite z-score in assay [19] turned out to be 0.302; in assay [20] it was 0.598. Also, the z-score in assay [7] is 0.942; in [10], 1.75 (inactive); in [12], -3.3 (inactive); in [13], 0.498 (inactive); in assay [14], -0.284 (inactive); in assay [15] it was -1.12 (inactive).
Regarding `COCCOC(=O)N1C(=O)[C@@]2(c3ccccc31)[C@H](c1ccccc1OCCO)N1[C@H](c3ccccc3)[C@H](c3ccccc3)OC(=O)[C@H]1[C@@H]2C(=O)N1CCCCCCC1`, the composite z-score worked out at 0.703 in assay [1]; 1.32 in assay [2]; 3.01 in assay [3]; 0.995 in assay [4]; 1.53 in assay [5]; 1.55 in assay [6]. Besides, the composite z-score worked out at 1.71 in assay [8]; 1.63 in [9]; 1.82 in assay [11]; 3.64 in assay [16]; 2.24 in [17]; 2.69 in assay [18]. Further, the composite z-score in assay [19] turned out to be 2.39; in assay [20], 1.77. Besides, the z-score is -0.0428 in assay [7]; -0.507 (inactive) in [10]; -3.1 (inactive) in assay [12]; -0.41 (inactive) in assay [13]; -0.744 (inactive) in assay [14]; 4.93 (inactive) in assay [15].
With `[N-]=[N+]=Nc1ccccc1C[C@]1(C(=O)O)N=C(c2ccc(OCCCO)cc2)O[C@H]1c1ccccc1`, the composite z-score in assay [1] is 0.133; in [2], 0.612; in assay [3], -0.0641; in assay [4], 0.282; in assay [5] it was 0.968; in [6], -0.619. Besides, the composite z-score was -0.605 in [8]; 0.801 in [9]; 0.0269 in assay [11]; 0.261 in assay [16]; 0.189 in [17]; 1.05 in assay [18]. For the same compound, the composite z-score was 1.45 in assay [19] and -0.536 in assay [20]. Moreover, the z-score in assay [7] was 0.12; in [10] it was -3.91 (inactive); in [12] it was -0.218 (inactive); in assay [13], -0.54 (inactive); in [14] it was 2.53 (inactive); in [15], -0.522 (inactive).
Turning to `COc1ccc(NC(=O)O[C@H]2[C@@H]3OC(=O)[C@H](Cc4cccc(Br)c4)C/C=C/C[C@@H](Cc4cccc(Br)c4)C(=O)O[C@H]3[C@@H](OC)O[C@@H]2CO)cc1`, the composite z-score in assay [1] came to 0.66; in assay [2], 0.632; in assay [3], 1.73; in assay [4], 0.145; in assay [5] it was 0.358; in assay [6], 0.293. For the same compound, the composite z-score in assay [8] worked out at 1.16; in assay [9], 0.464; in assay [11], 0.232; in assay [16] it was 0.328; in assay [17] it was 0.318; in assay [18], 0.344. For the same compound, the values for the composite z-score in assay [19] and in assay [20] were 1.34 and 0.597, respectively. In addition, the z-score is 1.69 in [7]; -1.29 (inactive) in [10]; -0.878 (inactive) in assay [12]; 0.388 (inactive) in [13]; 0.753 (inactive) in assay [14]; -0.686 (inactive) in assay [15].
As for `COc1cc(NN2C(C(O)c3cc(OC)c(OC)c(OC)c3)C=CC3C(=O)N(c4ccccc4)C(=O)C32)cc(OC)c1OC` (stereo not given), the composite z-score came to 1.41 in [1]; 1.27 in assay [2]; 0.6 in [3]; 1.04 in assay [4]; 1.28 in assay [5]; 1.56 in assay [6]. The composite z-score was 0.133 in assay [8]; 0.848 in assay [9]; 0.582 in assay [11]; 1.8 in assay [16]; 0.867 in [17]; -0.152 in [18]. Also, the composite z-score in assay [19] is 0.816; in [20], -0.317. For the same compound, the z-score was -0.609 in assay [7]; -0.771 (inactive) in assay [10]; -2.99 (inactive) in [12]; -0.24 (inactive) in assay [13]; 0.243 (inactive) in [14]; -0.0967 (inactive) in [15].
For `COC(=O)[C@@]1(Cc2ccc(OC)cc2)[C@H]2c3cc(C(=O)N4CCCC4)n(Cc4cc(C)n(C)n4)c3C[C@H]2CN1C(=O)c1ccccc1`, the composite z-score in [1] was 1.58; in assay [2], 1.17; in assay [3], 2.74; in assay [4] it was 1.05; in assay [5] it was -0.326; in [6], -0.622. Further, the composite z-score in assay [8] is -0.801; in [9], 1.33; in assay [11], 0.973; in assay [16], 1.92; in assay [17] it was 0.605; in [18], 0.544. Further, the composite z-score in [19] was 0.24; in assay [20], -0.319. The z-score in assay [7] was 1.16; in assay [10], 0.769 (inactive); in assay [12] it was -0.434 (inactive); in [13], 0.463 (inactive); in assay [14], -0.375 (inactive); in assay [15] it was 0.543 (inactive).
